According to PubChem BioAssay AID1159580 (chemical genetic matrix, 2015):
Hit rate of the full screen: of about 5,500 compounds, about 2,000 (36%) were called active. Roughly 18% stayed inconclusive and do not appear here. No stated cut-off is given here; in the data, active means normalized growth mostly below about 0.91 (no sharp cut-off); inconclusive means no clear call, values can overlap the other calls; inactive means mostly above about 0.92. This is one part of the list.

Test: chemical genetic growth profiling, strain panel (AID 1159580);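 further: tested at 20 µM; growth read once vehicle control cultures reached saturation at 30 °C; 1 = growth at the plate median or of vehicle wells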
Details: growth OD

Measured: normalized growth

O=C(O)c1cc2ccccc2[nH]1
inactive: S. cerevisiae deletion strains, locus YJR075W, strain HOC1, stronger effect = lower value 1.01 | S. cerevisiae deletion strains, locus YKL009W, strain mrt4, stronger effect = lower value 0.991 | S. cerevisiae deletion strains, locus YKL068W, stronger effect = lower value 1 | S. cerevisiae deletion strains, locus YKL085W, strain MDH1 (second series), stronger effect = lower value 1.02 | S. cerevisiae deletion strains, locus YKL085W, strain MDH1, stronger effect = lower value 1.02 | S. cerevisiae deletion strains, locus YKL160W, strain elf1, stronger effect = lower value 0.972 | S. cerevisiae deletion strains, locus YKL190W, strain CNB1, stronger effect = lower value 1 | S. cerevisiae deletion strains, locus YKR001C, strain vps1, stronger effect = lower value 1.02 | S. cerevisiae deletion strains, locus YKR026C, strain gcn3, stronger effect = lower value 0.961 | S. cerevisiae deletion strains, locus YKR091W, strain srl3, stronger effect = lower value 0.98 | S. cerevisiae deletion strains, locus YLL001W, strain dnm1, stronger effect = lower value 0.974 | S. cerevisiae deletion strains, locus YLL026W, stronger effect = lower value 1 | S. cerevisiae deletion strains, locus YLL041C, strain sdh2, stronger effect = lower value 0.989 | S. cerevisiae deletion strains, locus YLR027C, strain aat2, stronger effect = lower value 0.993 | S. cerevisiae deletion strains, locus YLR039C, strain RIC1, stronger effect = lower value 1.01 | S. cerevisiae deletion strains, locus YLR058C, strain SHM2, stronger effect = lower value 1.01 | S. cerevisiae deletion strains, locus YLR102C, strain apc9, stronger effect = lower value 1.02 | S. cerevisiae deletion strains, locus YLR113W, strain HOG1, stronger effect = lower value 0.95 | S. cerevisiae deletion strains, locus YLR221C, strain rsa3, stronger effect = lower value 0.989 | S. cerevisiae deletion strains, locus YLR258W, strain gsy2, stronger effect = lower value 0.989 | S. cerevisiae deletion strains, locus YLR262C, strain YPT6 (second series), stronger effect = lower value 0.991 | S. cerevisiae deletion strains, locus YLR262C, strain YPT6, stronger effect = lower value 1.05 | S. cerevisiae deletion strains, locus YLR268W, strain sec22, stronger effect = lower value 1.01 | S. cerevisiae deletion strains, locus YLR320W, strain mms22, stronger effect = lower value 1.01 | S. cerevisiae deletion strains, locus YLR330W, strain CHS5, stronger effect = lower value 1.01 | S. cerevisiae deletion strains, locus YLR342W, strain FKS1 (second series), stronger effect = lower value 0.993 | S. cerevisiae deletion strains, locus YLR342W, strain FKS1, stronger effect = lower value 0.991 | S. cerevisiae deletion strains, locus YLR357W, strain rsc2, stronger effect = lower value 0.983 | S. cerevisiae deletion strains, locus YLR370C, strain arc18, stronger effect = lower value 0.989 | S. cerevisiae deletion strains, locus YLR371W, strain rom2, stronger effect = lower value 1.01 | S. cerevisiae deletion strains, locus YLR384C, strain iki3, stronger effect = lower value 0.976 | S. cerevisiae deletion strains, locus YLR418C, strain cdc73, stronger effect = lower value 1.01 | S. cerevisiae deletion strains, locus YML016C, strain PPZ1, stronger effect = lower value 1.01 | S. cerevisiae deletion strains, locus YML032C, strain rad52, stronger effect = lower value 1 | S. cerevisiae deletion strains, locus YML120C, strain ndi1, stronger effect = lower value 0.979 | S. cerevisiae deletion strains, locus YML124C, strain tub3, stronger effect = lower value 1.01 | S. cerevisiae deletion strains, locus YMR058W, strain fet3, stronger effect = lower value 0.975 | S. cerevisiae deletion strains, locus YMR078C, strain ctf18, stronger effect = lower value 1.02 | S. cerevisiae deletion strains, locus YMR125W, strain sto1, stronger effect = lower value 0.941 | S. cerevisiae deletion strains, locus YMR129W, stronger effect = lower value 0.987 | S. cerevisiae deletion strains, locus YMR205C, strain PFK2, stronger effect = lower value 1.02 | S. cerevisiae deletion strains, locus YMR223W, strain ubp8, stronger effect = lower value 1.01 | S. cerevisiae deletion strains, locus YMR231W, strain pep5, stronger effect = lower value 1 | S. cerevisiae deletion strains, locus YMR263W, strain SAP30, stronger effect = lower value 1.01 | S. cerevisiae deletion strains, locus YMR307W, strain GAS1, stronger effect = lower value 1.04 | S. cerevisiae deletion strains, locus YNL067W, strain RPL9B, stronger effect = lower value 1.01 | S. cerevisiae deletion strains, locus YNL071W, strain lat1, stronger effect = lower value 0.986 | S. cerevisiae deletion strains, locus YNL128W, strain TEP1, stronger effect = lower value 1 | S. cerevisiae deletion strains, locus YNL153C, strain GIM3, stronger effect = lower value 1.01 | S. cerevisiae deletion strains, locus YNL183C, strain NPR1, stronger effect = lower value 0.915 | S. cerevisiae deletion strains, locus YNL209W, strain ssb2, stronger effect = lower value 0.984 | S. cerevisiae deletion strains, locus YNL233W, strain BNI4, stronger effect = lower value 1 | S. cerevisiae deletion strains, locus YNL248C, strain rpa49, stronger effect = lower value 0.954 | S. cerevisiae deletion strains, locus YNL250W, strain rad50, stronger effect = lower value 1 | S. cerevisiae deletion strains, locus YNL271C, strain bni1, stronger effect = lower value 1.01 | S. cerevisiae deletion strains, locus YNL298W, strain CLA4, stronger effect = lower value 1 | S. cerevisiae deletion strains, locus YNL307C, strain MCK1, stronger effect = lower value 1.02 | S. cerevisiae deletion strains, locus YNL322C, strain KRE1 (second series), stronger effect = lower value 0.979 | S. cerevisiae deletion strains, locus YNL322C, strain KRE1, stronger effect = lower value 1.02 | S. cerevisiae deletion strains, locus YNR049C, strain mso1, stronger effect = lower value 0.983 | S. cerevisiae deletion strains, locus YNR052C, strain pop2, stronger effect = lower value 1.02 | S. cerevisiae deletion strains, locus YOL006C, strain TOP1, stronger effect = lower value 1.04 | S. cerevisiae deletion strains, locus YOL012C, strain htz1 1.07 | S. cerevisiae deletion strains, locus YOL147C, strain pex11, stronger effect = lower value 1.01 | S. cerevisiae deletion strains, locus YOR001W, strain rrp6, stronger effect = lower value 0.963 | S. cerevisiae deletion strains, locus YOR061W, strain CKA2, stronger effect = lower value 1.01 | S. cerevisiae deletion strains, locus YOR069W, strain VPS5, stronger effect = lower value 0.991 | S. cerevisiae deletion strains, locus YOR070C, strain gyp1, stronger effect = lower value 0.999 | S. cerevisiae deletion strains, locus YOR080W, strain dia2, stronger effect = lower value 0.99 | S. cerevisiae deletion strains, locus YOR083W, strain WHI5, stronger effect = lower value 0.967 | S. cerevisiae deletion strains, locus YOR106W, strain vam3, stronger effect = lower value 0.972 | S. cerevisiae deletion strains, locus YOR136W, strain idh2, stronger effect = lower value 1.02 | S. cerevisiae deletion strains, locus YOR144C, strain elg1, stronger effect = lower value 1.02 | S. cerevisiae deletion strains, locus YOR184W, strain ser1, stronger effect = lower value 1 | S. cerevisiae deletion strains, locus YOR231W, strain MKK1, stronger effect = lower value 0.995 | S. cerevisiae deletion strains, locus YOR265W, strain rbl2, stronger effect = lower value 0.991 | S. cerevisiae deletion strains, locus YOR270C, strain vph1, stronger effect = lower value 0.974 | S. cerevisiae deletion strains, locus YOR290C, strain snf2, stronger effect = lower value 0.955 | S. cerevisiae deletion strains, locus YOR316C, strain cot1, stronger effect = lower value 1.02 | S. cerevisiae deletion strains, locus YPL051W, strain arl3, stronger effect = lower value 0.979 | S. cerevisiae deletion strains, locus YPL055C, strain LGE1, stronger effect = lower value 0.998 | S. cerevisiae deletion strains, locus YPL078C, strain atp4, stronger effect = lower value 0.948 | S. cerevisiae deletion strains, locus YPL106C, strain sse1, stronger effect = lower value 0.972 | S. cerevisiae deletion strains, locus YPL240C, strain hsp82, stronger effect = lower value 0.997 | S. cerevisiae deletion strains, locus YPL241C, strain CIN2, stronger effect = lower value 1.06 | S. cerevisiae deletion strains, locus YPL256C, strain CLN2, stronger effect = lower value 1 | S. cerevisiae deletion strains, locus YPR119W, strain clb2, stronger effect = lower value 1 | S. cerevisiae deletion strains, locus YPR141C, strain kar3, stronger effect = lower value 0.996 | S. cerevisiae deletion strains, locus YPR163C, strain tif3, stronger effect = lower value 1.01 | S. cerevisiae deletion strains, locus YPR167C, strain met16, stronger effect = lower value 1.02 | S. cerevisiae deletion strains, strain wtn01, stronger effect = lower value 1.01 | S. cerevisiae strains, strain wild type, stronger effect = lower value 0.994
